These results are taken from PubChem BioAssay (NCATS).

Structures are written as SMILES. Results filed as inconclusive are left out. Values without a mark were called inactive. The source made the active and inactive calls. Calls come from the whole dose curve; as a rule, active = well fitted inhibition curve with a large enough effect; inconclusive = small, poorly fitted or top-dose-only effect; inactive = no such curve, though single readings can be large or run the other way.

For assay [1], the system named is Zika virus NS2B-NS3 protease (unlinked complex). The experiment in a line: Primary screen GU Rhodamine qHTS for Zika virus inhibitors: Unlinked NS2B-NS3 protease assay (AID 1347159). Note: nearly all actives have a fitted effect of over 60% in size. The gist of the method: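 Unlinked NS2B/NS3, 25 nM; Rhod110 peptide, 1.5 microM; compounds, up to 114 microM. Reaction run 15 min at RT in 10 mM Tris-HCl pH 8.0, 0.01% Tween 20; kinetic fluorescence change fitted with a 4-parameter Hill model.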
(qHTS replaces the single test concentration by a dilution series.)

Assay [2] deals with Zika virus NS2B-NS3 protease (linked construct). The experiment in a line: Primary screen NINDS Rhodamine qHTS for Zika virus inhibitors (AID 1347160). Note: nearly all actives have a fitted effect of over 55% in size. The gist of the method: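 Single-chain NS2B-NS3 protease, 25 nM, pH 8.0; compounds preincubated 15 min. Activity: Rhodamine110 release from 1.5 microM substrate over 15 min, room temperature, data fitted to 4-parameter Hill.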
% is set by controls: 0 for no effect and ±100 for the full control effect; potency is the fitted concentration of half-maximal effect.

Turning to `CC(=O)OCCC(C)CCC1C(C)(O)CCC2C(C)(C)CCCC21C` (stereo not given), the Potency in assay [1] is 8.91 µM (active); in assay [2], 11.2 µM (active).

On to `CC1C(=O)CC2C3C(O)CC(C(=O)O)C12CC3(C)C` (stereo not given), for which the Potency result in assay [1] and in assay [2] was “inactive” throughout.

In the case of `C#Cc1cnc2[nH]c(=O)n(C(CC)CC)c2n1`, the Potency result in assay [1] and in assay [2] was “inactive” in each case.

`CC(C)=CC/C=C(/C)[C@H]1CC[C@]2(C)[C@@H]1[C@H](O)CC1[C@@]3(C)CC[C@H](O)C(C)(C)[C@@H]3[C@@H](O[C@@H]3O[C@H](CO)[C@@H](O)[C@H](O)[C@H]3O[C@@H]3O[C@@H](C)[C@H](O)[C@@H](O)[C@H]3O)C[C@]12C` (stereo not given in full): the Potency entry in assay [1] and in assay [2] was “inactive” each time.

Consider `C[C@H]1C[C@H]2[C@@H]3CCC4=CC(=O)C=C[C@]4(C)[C@@]3(F)[C@@H](O)C[C@]2(C)[C@@]1(O)C(=O)COP(=O)(O)O`, for which the Potency entry in assay [1] and in assay [2] was “inactive” throughout.

With `COc1cc(C(C)=O)ccc1O[C@@H]1O[C@H](CO[C@@H]2O[C@@H](C)[C@H](O)[C@@H](O)[C@H]2O)[C@@H](O)[C@H](O)[C@H]1O`, the Potency entry in assay [1] and in assay [2] was “inactive” throughout.

For the compound `C=CC1C(O[C@@H]2O[C@H](CO)[C@@H](O)[C@H](O)[C@H]2O)OC=C(C(=O)OC)C1Cc1nccc2c1[nH]c1ccccc12` (stereo not given in full), the Potency entry in assay [1] and in assay [2] was “inactive” throughout.

Regarding `CCOC(=O)c1ccnc(CNCC(=O)N(CC)CCN(C)C)c1`, the Potency result in assay [1] and in assay [2] was “inactive” throughout.

Consider `CNC(=O)O[C@H]1COc2ccc(N3CCN(C4COC4)CC3)cc2[C@@H]1NC(=O)c1ccc(F)cc1`, for which the Potency result in assay [1] and in assay [2] was “inactive” throughout.

For the compound `C1CCN2CC3C[C@@H](CN4CCCC[C@@H]34)[C@H]2C1`, the Potency result in assay [1] and in assay [2] was “inactive” throughout.

On to `C[C@H]1[C@H](C)CC[C@]2(C(=O)O)CC[C@]3(C(=O)O)C(=CCC4[C@@]5(C)CC[C@H](O[C@@H]6O[C@H](C)[C@@H](O)[C@H](O)[C@H]6O)C(C)(C)C5CC[C@]43C)[C@H]12` (stereo not given in full), for which the Potency result in assay [1] and in assay [2] was “inactive” in each case.

Turning to `O=C(/C=C/c1ccc(O)cc1)OC[C@]12O[C@H]1[C@@H](O)[C@@H]1C=CO[C@@H](O[C@@H]3O[C@H](CO)[C@@H](O)[C@H](O)[C@H]3O)[C@@H]12`, the Potency result in assay [1] and in assay [2] was “inactive” each time.

In the case of `CCCCNC(=O)[C@@H]1Cc2ccccc2N1C(=O)[C@@H](N)CC`, the Potency entry in assay [1] and in assay [2] was “inactive” each time.

Turning to `CC/C=C/CC1=C(CCCCCCCC(=O)O)CCC1=O`, the Potency entry in assay [1] and in assay [2] was “inactive” throughout.

Consider `CC(=O)OC1C(O)C(C)=C(CCC(C)CC(=O)O)C2(C)CCCC(C)(C)C12` (stereo not given), for which the Potency result in assay [1] and in assay [2] was “inactive” in each case.

Turning to `Nc1nc(CC(=O)Nc2ccc(CCNCC(O)c3ccccc3)cc2)cs1` (stereo not given), the Potency entry in assay [1] and in assay [2] was “inactive” in each case.

Consider `C[C@@H]1O[C@@H](O[C@@H]2[C@@H](O)[C@H](O[C@@H]3[C@@H](O)[C@@H](O)[C@H](O[C@H]4[C@H](OC(=O)[C@]56CCC(C)(C)C[C@H]5C5=CCC7[C@@]8(C)C[C@H](O)[C@H](O[C@@H]9O[C@H](C(=O)O)[C@@H](O)[C@H](O)[C@H]9O)[C@@](C)(CO)C8[C@H](O)C[C@@]7(C)[C@]5(C)CC6)OC[C@H](O)[C@@H]4O)O[C@H]3C)OC[C@H]2O)[C@H](O)[C@H](O)[C@H]1O` (stereo not given in full), for which the activity change, negative = inhibition in assay [1] is 20.7% [at 19.1 µM]. For the same compound, the outcome in assay [2] was “inactive [at 10.7 µM]”.

As to `OCC1=CC[C@@H]2C=CO[C@@H](O[C@@H]3O[C@H](CO)[C@@H](O)[C@H](O)[C@H]3O)[C@H]12`, the Potency result in assay [1] and in assay [2] was “inactive” each time.

As to `CNC(=O)c1ccc(Nc2ncc(C(F)(F)F)c(NCc3nccnc3N(C)S(C)(=O)=O)n2)cc1`, the Potency result in assay [1] and in assay [2] was “inactive” in each case.

For the compound `C=C1C(=O)O[C@H]2[C@H]1[C@@H](OC(=O)C(C)CO)C[C@@]1(C)[C@H](O)CCC(=O)[C@H]21` (stereo not given in full), the Potency result in assay [1] and in assay [2] was “inactive” in each case.

Consider `C=CC(C)(C)C12CC3C(=O)NC(Cc4cnc[nH]4)C(=O)N3C1Nc1ccccc12` (stereo not given), for which the Potency entry in assay [1] and in assay [2] was “inactive” throughout.

As for `COC(=O)[C@@H]1C2CC3c4[nH]c5ccccc5c4CCN3CC2CC[C@@H]1O` (stereo not given in full), the Potency result in assay [1] and in assay [2] was “inactive” throughout.

On to `CC(C)(C)c1cc(CN2CCN(CC(O)c3ccc(Cl)cc3)CC2)cc(C(C)(C)C)c1O` (stereo not given), for which the Potency result in assay [1] and in assay [2] was “inactive” in each case.

As for `C[C@@H]1O[C@@H](O[C@H]2[C@H](O[C@H]3CC[C@@]4(C)C(CC[C@]5(C)C4CC=C4[C@@H]6CC(C)(C)CC[C@]6(C(=O)O)CC[C@]45C)[C@]3(C)CO)OC[C@H](O)[C@@H]2O)[C@H](O)[C@H](O[C@@H]2OC[C@@H](O)[C@H](O)[C@H]2O)[C@H]1O` (stereo not given in full), the Potency result in assay [1] and in assay [2] was “inactive” throughout.

For the compound `C=CC1(C)CC(OC(=O)C(=C)C(O)COC(C)=O)C(C(=C)C(=O)OC)C(O)C1C(=C)CO` (stereo not given), the Potency result in assay [1] and in assay [2] was “inactive” in each case.

For the compound `CC(=O)OCC1=C[C@H](O)[C@@H]2C(C(=O)O)=CO[C@@H](O[C@@H]3O[C@H](CO)[C@@H](O)[C@H](O)[C@H]3O)[C@H]12`, the Potency entry in assay [1] and in assay [2] was “inactive” each time.

Regarding `CNC(=O)[C@H]1O[C@@H](n2cnc3c(NCc4ccc(N)c(I)c4)ncnc32)[C@H](O)[C@@H]1O`, in assay [1], the activity change, negative = inhibition was 10.8% [at 19.1 µM]. In addition, the outcome in assay [2] is “inactive [at 10.7 µM]”.

As for `O=C(c1ccccn1)c1cnn2c(-c3ccncc3)ccnc12`, the Potency result in assay [1] and in assay [2] was “inactive” throughout.

For `COc1cc([C@H]2OC[C@@H]3[C@@H](c4ccc(O[C@@H]5O[C@H](CO)[C@@H](O)[C@H](O)[C@H]5O)c(OC)c4)OC[C@]23O)ccc1O`, the Potency result in assay [1] and in assay [2] was “inactive” in each case.

Regarding `COc1cc(C(=O)OC[C@H]2O[C@H](O[C@@]3(CO)O[C@@H](CO)[C@H](O)[C@H]3O)[C@H](O)[C@@H](O)[C@@H]2O)ccc1O`, the Potency entry in assay [1] and in assay [2] was “inactive” in each case.
